Measurements: PubChem BioAssay
Activity calls are given as the source filed them.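 Rule for the calls: active = NADPH fluorescence slope more negative than the mean of all samples by about 3 SD, 99.7% confidence; inactive = the rest.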

Each molecule was assayed against Voltage-gated potassium channel subunit beta-2 (Rattus norvegicus) (UniProt P62483) (assay: enhancers of rat Kvbeta2 NADPH turnover – biochemical, NADPH fluorescence, primary screen (AID 623;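 note: fluorescence intensity change per second fitted from 20 to 320 s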)). Conditions: Recombinant KvBeta, NADPH fluorescence decrease slope, 10 min; at 10 µM; hits give low values.
Sequence of Voltage-gated potassium channel subunit beta-2 (Rattus norvegicus) (P62483 whole entry, looked up): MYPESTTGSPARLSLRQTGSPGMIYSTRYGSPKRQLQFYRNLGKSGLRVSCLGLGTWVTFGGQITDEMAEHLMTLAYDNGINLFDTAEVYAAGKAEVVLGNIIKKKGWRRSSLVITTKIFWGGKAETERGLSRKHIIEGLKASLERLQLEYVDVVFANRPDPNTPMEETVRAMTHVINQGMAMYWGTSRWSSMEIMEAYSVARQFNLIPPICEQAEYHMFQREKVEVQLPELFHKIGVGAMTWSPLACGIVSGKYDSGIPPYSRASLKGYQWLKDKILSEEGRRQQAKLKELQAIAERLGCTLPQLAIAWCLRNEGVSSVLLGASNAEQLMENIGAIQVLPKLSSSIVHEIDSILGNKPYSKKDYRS

NADPH fluorescence slope, inactive:
CN(c1ccccc1C(N)=O)S(=O)(=O)c1ccccc1 1.6e-05, COCC(=O)N(C)c1nnc(-c2ccccn2)s1 -1.3e-05, CCOC(=O)C1CCCN(C(=O)c2sc3nc(-c4ccccc4)cn3c2C)C1 (centres undefined) 1.7e-05, Cc1cc(C)nc(NC(=O)c2c(-c3c(Cl)cccc3Cl)noc2C)n1 7.7e-06, O=C(Nc1cnn(C23CC4CC(CC(C4)C2)C3)c1)c1cnn2c(C(F)(F)F)cc(-c3ccco3)nc12 -2.2e-05, O=C(O)c1cccn2c(=O)c3ccccc3nc12 -2.6e-05, CC(C)Cn1c(N)c(C(=O)NCc2cccs2)c2nc3ccccc3nc21 7.5e-06, CCCS(=O)(=O)N1CCN(C(=O)c2cccs2)CC1 -3.8e-05, Cc1nc(C)c(C(=O)C2=C(O)C(=O)N(CCN3CCOCC3)C2c2ccco2)s1 (centres undefined) -2.3e-06, Cc1ccc(S(=O)(=O)N2C(=O)CCC2C(=O)Nc2ccc3c(c2)OCCO3)cc1 (centres undefined) -2.2e-05, COc1cccc(C2=NOC(C(=O)N3CCc4ccccc4C3)C2)c1 (centres undefined) -4.1e-05, Cc1ccccc1C1CC(c2ccccc2)Nc2ncnn21 (centres undefined) -1.4e-06, O=S(=O)(c1cccc2nsnc12)N1CCN(c2ncccn2)CC1 -4.2e-05, CCN(CC)S(=O)(=O)c1cccc(-c2nnc(SCC(N)=O)n2CCc2ccccc2)c1 -8.5e-06, O=C(O)c1cc(Cl)c(Cl)cc1C(=O)N1CCCC1 4.1e-07, Cc1cccc(N2C(=O)CC(N3CCN(c4cccc(C(F)(F)F)c4)CC3)C2=O)c1 (centres undefined) 8.5e-06, COCCN(CCOC)c1ncnc2c1cnn2-c1ccccc1 -2.1e-05, Cc1csc(NC(=O)C2CCCO2)n1 (centres undefined) -5.6e-05, COC(=O)c1cc2oc(C)cc2n1CC(=O)Nc1ccc(C)c(C)c1 -1.2e-05, CCOc1ccc2nc(NC(=O)C3CCCN(S(=O)(=O)c4c(C)noc4C)C3)sc2c1 (centres undefined) -1.1e-05, Cc1ccccc1-n1nnnc1SCC(=O)Nc1ccc(S(=O)(=O)N2CCCC2)cc1 1.4e-05, Nn1cnnc1SCC(=O)Nc1ccc2c(c1)OCCO2 -8.3e-06, CCN(CC)S(=O)(=O)c1ccc(F)c(C(=O)NCCC(C)C)c1 -1.6e-05, CCc1ccc(NC(=O)C2CC(=O)N(C(C)C)C2)cc1 (centres undefined) 2.5e-05
